This is a sample that favours compounds with a hit; in the whole collection about 4.7% have one here.
TIM10 inh – growth inhibitors of TIM10 yeast strain | S. cerevisiae TIM10 strain growth, BacTiter-Glo luminescence, 24 h | 330,000 tested, 1.4% active | inhibition, % at 10 µM;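 active = inhibition of 40% or more at the single tested concentration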;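 also: wild-type TIM10 isogenic control strain grown at permissive 25 °C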
EBI2 block – antagonists of human EBI2 receptor; P32249; EBI2 beta-arrestin recruitment, luminescence, 7a,25-OHC stimulated; inhibition, % at 5 µM; 360,000 tested, 0.81% active; AID 651636; in the data active = inhibition above about 38%;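 also: enzyme fragment complementation signal reports receptor beta-arrestin coupling in cells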
Target sequence (P32249 whole entry, looked up, the tested form may be a part): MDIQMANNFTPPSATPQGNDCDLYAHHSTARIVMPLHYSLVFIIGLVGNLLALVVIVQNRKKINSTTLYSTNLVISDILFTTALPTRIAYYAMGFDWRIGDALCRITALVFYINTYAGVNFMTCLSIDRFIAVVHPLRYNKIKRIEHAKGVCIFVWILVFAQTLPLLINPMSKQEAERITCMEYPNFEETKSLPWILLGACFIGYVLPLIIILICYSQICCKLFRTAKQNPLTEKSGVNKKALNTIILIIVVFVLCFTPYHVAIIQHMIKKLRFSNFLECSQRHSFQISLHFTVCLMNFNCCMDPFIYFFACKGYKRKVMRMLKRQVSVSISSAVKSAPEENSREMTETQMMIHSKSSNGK
SKKanGAS inh – inhibitors of SKKanGAS S. pyogenes growth in kanamycin (SK-promoter or general growth effect); BacTiter-Glo, 6 h; 300,000 tested, 1.3% active; inhibition, % at 7.5 µM;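 active = mean replicate score, as percent of positive control median, at least 50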;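 also: strain carries kanamycin resistance gene driven by streptokinase promoter and grows in 40 µg/ml kanamycin; loss of luminescence reflects streptokinase promoter inhibition or plain growth inhibition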
tim10-1 inh – inhibits growth of tim10-1 mutant yeast; 330,000 tested, 2.2% active; AID 463190; S. cerevisiae tim10-1 ts strain growth, BacTiter-Glo, 24 h; inhibition, % at 20 µM;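 active = inhibition of at least 40%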;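 also: mutant grown at 25 °C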
tim23-1 inh – inhibits growth of tim23-1 mutant yeast. inhibition, % at 20 µM. 330,000 tested, 1.3% active. S. cerevisiae tim23-1 growth, BacTiter-Glo luminescence, 24 h. AID 463212;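 active = growth inhibition of the mutant yeast at or above 50%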;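 also: temperature-sensitive mutant grown at 25 °C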
PfHsp90 yeast 2 – inhibits growth of yeast expressing Plasmodium falciparum Hsp90; S. cerevisiae expressing PfHsp90, BacTiter-Glo ATP, 48 h; yeast lacking PDR1 and PDR3 efflux regulators; inhibition, % at 9.4 µM; 310,000 tested, 0.32% active; AID 504621;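 active = every replicate shows inhibition above about 80%, whatever the replicate mean, limit read from the data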
tim10-1 conf – tim10-1 yeast growth inhibition, confirmed; inhibition, % at 20 µM; shares compounds with tim10-1 inh; 7,400 tested, 56% active; S. cerevisiae tim10-1 ts strain growth, BacTiter-Glo, 24 h;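 active = inhibition of yeast growth at or above a set limit in either of two repeat tests at 20 µM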;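 also: tim10-1 mutant grown at permissive 25 °C to find synthetic lethal compounds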
A number is an active result; n = inactive; x = no result shown.

SMILES	TIM10 inh	EBI2 block	SKKanGAS inh	tim10-1 inh	tim23-1 inh	PfHsp90 yeast 2	tim10-1 conf
O=C(CN1C(=O)/C(=C\c2cccc(Br)c2)Oc2ccccc21)NCCCN1CCOCC1	n	n	n	44	n	n	n
COc1ccc(-c2cn3c(C)c(C(=O)Nc4ccncc4)sc3n2)cc1	n	n	n	n	n	n	x
O=C(CCC(=O)N1CCOc2ccccc21)NCc1cccnc1	n	n	n	n	n	n	x
O=C(N/N=C/c1cc([N+](=O)[O-])ccc1Cl)c1cc(-c2ccccc2)nc2ccccc12	n	n	n	n	n	n	x
COC(=O)c1c(NC(=O)C(=O)N2CCOCC2)sc2c1CCC2	n	n	n	n	n	n	x
Cc1ccc(NC(=O)C2=C(O)CCn3c2nc2ccccc23)cc1	n	n	n	43	n	n	n
COC(=O)C1=C(C)N(c2ccc(F)cc2)/C(=C/c2ccc(O)cc2)C1=O	n	n	n	n	n	n	x
CC(=O)c1c(C)[nH]c(C(=O)Nc2nc(-c3ccc(-c4ccccc4)cc3)cs2)c1C	n	n	52	45	n	n	n
COc1cc(N=C2C(=O)N3c4c(cccc42)C(C)=CC3(C)C)cc(OC)c1	n	n	n	n	n	n	x
O=C(Cc1ccccc1)N/N=C/c1ccc([N+](=O)[O-])s1	n	n	n	n	n	n	x
CCCC(=O)Nc1nc2ccc(C(=O)OCC)cc2s1	n	n	n	n	n	n	x
COc1ccc(-c2cc3nc4c(c(N5CCC6(CC5)OCCO6)n3n2)CCC4)cc1	n	n	n	47.2	n	n	33.2
C/C(=N\Nc1cc(Cl)nc(C)n1)c1ccccc1	n	n	n	41.0	n	x	38.7
O=C(COc1ccc(S(=O)(=O)N2CCOCC2)cc1)NCCc1ccc(Cl)cc1	x	n	x	x	x	x	x
COc1ccccc1C(=O)Nc1nnc(S(=O)(=O)N2CCCCC2)s1	n	n	n	47.6	n	n	n
Cc1ccc(NC(=O)CSc2nnc3ccccn23)cc1S(=O)(=O)N1CCOCC1	n	n	n	n	n	x	x
COc1ccccc1NC1CCCCC1NS(=O)(=O)c1ccccc1 (centres undefined)	n	n	n	43	n	n	n
O=C1c2ccccc2S(=O)(=O)c2cc(C(=O)N(c3ccccn3)c3ccccn3)ccc21	n	n	n	40.7	n	n	n
CC1Cc2ccccc2N1C(=O)COC(=O)c1c2c(nc3ccccc13)CCCCC2 (centres undefined)	n	n	n	41	n	n	36
COc1ccc(C(=O)/C=C/c2ccc(O)cc2)c2c1CC(O)C(C)(C)O2 (centres undefined)	n	n	x	n	n	n	x
Cc1cncc(NCc2ccc3c(c2)OCO3)n1	x	n	x	x	x	x	x
Cc1ccc(NC(=O)CS(=O)Cc2nc(-c3ccc(C)cc3)oc2C)cc1 (centres undefined)	n	n	n	40	n	n	n
Cc1ccc(-c2csc3ncnc(N4CCN(C(=O)c5ccccc5)CC4)c23)cc1	n	n	n	n	n	n	x
CC(C)(C)C(=O)Nc1cccc(-c2nc3ccccc3c(=O)o2)c1	n	n	n	40	n	n	48
CC(C)n1c(-c2ccco2)csc1=Nc1cccnc1	n	n	n	49	n	n	32
SMILES	TIM10 inh	EBI2 block	SKKanGAS inh	tim10-1 inh	tim23-1 inh	PfHsp90 yeast 2	tim10-1 conf
Cc1ccc(S(=O)(=O)N2CCN(C3CC(=O)N(CCc4ccccc4)C3=O)CC2)cc1C (centres undefined)	n	n	n	n	n	n	x
Cc1cnc(CNC(=O)C2(C)CCCN2CC(C)C)cn1 (centres undefined)	x	n	x	x	x	x	x
CCOC(=O)Nc1ccc(C(=O)NCC2CCCO2)cc1 (centres undefined)	n	n	n	43	n	n	n
Cc1ccc(-c2nc(C#N)c(NCc3cccc4c3OCO4)o2)cc1	n	n	n	44	n	n	n
Cc1cc(C)cc(NC(=S)NCc2ccc3[nH]c4c(c3c2)CCCC4)c1	n	n	n	41	n	n	n
CN1CCCC(CC2Oc3ccccc3Sc3ccccc32)C1 (centres undefined)	n	n	n	40	n	n	n
COc1cccc(CC(=O)NNC(=O)c2c(-c3ccccc3)noc2C)c1	n	n	n	n	n	x	x
CC1=NN(c2ccc(Cl)c(C(=O)O)c2)C(=O)/C1=C\c1ccc(-c2ccc(C(=O)O)cc2)o1	x	n	n	x	x	n	x
O=C(c1ccccc1)N1CCC(c2nc(-c3ccc(S(=O)(=O)N4CCOCC4)cc3)no2)CC1	n	n	n	n	n	n	x
CNc1ccc(Br)cc(C(=O)/C=C/c2cccc(OC)c2OC)c1=O	n	n	n	42	n	n	34
Cc1cc(NCCCn2ccnc2)n2ncc(-c3ccc(Cl)cc3)c2n1	n	45	n	41	n	n	n
CCN1CCN(C(=O)c2c(-c3c(Cl)cccc3Cl)noc2C)CC1	n	n	n	n	n	n	x
CC(Oc1ccc(Cl)cc1Cl)C(=O)Nc1ccc(S(=O)(=O)Nc2cnc3ccccc3n2)cc1 (centres undefined)	n	x	80.1	42.5	n	x	n
C=CCN1C(=O)C(O)(CC(=O)c2ccc(-n3cccc3)cc2)c2ccccc21 (centres undefined)	n	n	n	43.1	n	n	36.2
COc1ccccc1NC(=O)CSC1CC(=O)N(c2ccc3c(c2)OCO3)C1=O (centres undefined)	n	n	n	47.1	n	n	44.6
S=C(NCCc1cccc(Cl)c1)NC1CCCCC1	n	n	n	40	n	n	n
CCCCN1C(=O)C(=O)NC[C@@H]1Cc1ccc(O)cc1	x	n	x	x	x	x	x
CN1C(=O)C(CC(=O)NCC2CCCCC2)SC1=Nc1ccccc1 (centres undefined)	n	n	n	n	n	n	x
CCCn1c2ccc(C)cc2c2n[nH]c(=S)nc21	n	n	n	46	n	n	n
COc1cccc(-c2ccc(NC(=O)C3CCCN(Cc4cccc(C)n4)C3)cc2)c1 (centres undefined)	x	n	x	x	x	x	x
CCOC(=O)/C=C/C(=O)Nc1ccccc1C(=O)NC1CCCCC1	n	n	n	46	n	n	n
CCS(=O)(=O)N1Cc2ccccc2CC1C(=O)NCC12CC3CC(CC(C3)C1)C2 (centres undefined)	n	n	n	40	n	n	n
CNCc1ccccc1Sc1cccc2ccccc12	n	n	n	41	n	n	n
CC(C)(C)CC(=O)NC(=S)NCCc1ccccc1	n	n	n	n	n	n	x
O=C(CN1CCN(S(=O)(=O)c2ccccc2)CC1)Nc1ccc([N+](=O)[O-])cc1	n	n	n	47.4	n	n	31.5
COC(=O)c1cc(NC(=O)c2cccnc2)cc(C(=O)OC)c1	n	n	n	n	n	n	x
O=P(C(=S)Nc1ccccc1Cl)(c1ccccc1)c1ccccc1	x	n	x	x	x	x	x

Bioassay records as filed in PubChem BioAssay.
